Screening results: PubChem, National Center for Advancing Translational Sciences (NCATS)
Most compounds without a hit are left out; they make up all but 11% or so of the library.
VDR inhibitor – blocks the human vitamin D receptor; P11473; VDR-SRC2-3 peptide fluorescence polarization, 2 h; Potency, µM, for inactives: max response, negative = inhibition, most hits filed as inhibitors; hit rate 0.93% among 400,000; further: on the % scale 0 is the no-effect control and ±100 the full control effect
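VDR–SRC2-3 interaction, FP format. Cmpds 23 nl via pintool, brief spin, 2 h ambient incubation.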
G9a block – inhibitors of human histone lysine methyltransferase G9a; AID 504332; Q96KQ7; hit rate 8.8% among 350,000; Potency, µM (titrated, usually from 102 µM), for inactives: at the highest dose activity, negative = inhibition, hits mostly inhibitors; G9a H3K9 monomethylation, AlphaScreen, 2 h; further: on the % scale 0 is the no-effect control and ±100 the full control effect; nearly all actives have a fitted effect of over 75% in size
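G9a (20 nM) was preincubated 15 min with compound, then reacted 2 h at room temperature with 500 nM biotin-H3K9 peptide and 20 µM SAM. Monomethyl-H3K9 detected by AlphaScreen using anti-H3K9me1 antibody.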
JMJD2A Tudor – blocks the human JMJD2A Tudor domain. AlphaScreen JMJD2A-Tudor / H3K4me3 peptide binding. hit rate 4.4% among 390,000. Potency, µM (titrated, usually from 114 µM), for the others: at the top dose activity change, negative = inhibition, most hits filed as inhibitors. O75164. AID 504339; further: on the % scale 0 is the no-effect control and ±100 the full control effect; nearly all actives have a fitted effect of over 50% in size
PLK1 PBD inh – inhibitors of human PLK1 polo-box domain binding. P53350. Plk1 PBD binding of FITC phosphopeptide, fluorescence polarization. Potency, µM, for the others: max response, negative = inhibition, usual class: inhibitors. hit rate 2.8% among 360,000; further: series mostly up to about 57 µM; on the % scale 0 is the no-effect control and ±100 the full control effect; nearly all actives have a fitted effect of over 65% in size
BAZ2B inh – BAZ2B (human) inhibition; AlphaScreen BAZ2B-H3K14Ac peptide displacement; hit rate 4.4% among 360,000; Potency, µM (titrated, usually from 114 µM), for inactives: top-dose activity change, negative = inhibition, hits mostly inhibitors; further: on the % scale 0 is the no-effect control and ±100 the full control effect; nearly all actives have a fitted effect of over 60% in size
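AlphaScreen luminescence quantifies BAZ2B engagement of H3K14Ac peptide; the protein and biotinylated peptide are both at 50 nM final, buffer PBS pH 7.4 with 0.01% Tween-20, all steps at room temperature.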
HP1b binding inh – HP1-beta chromodomain-methylated histone interaction inhibition; AlphaScreen HP1-beta / biotin-H3K9me3 peptide binding; Potency, µM (top dose mostly 114 µM), without a hit: at the highest dose activity change, negative = inhibition, actives largely listed as inhibitors; hit rate 0.56% among 390,000; P83916; further: nearly all actives have a fitted effect of over 70% in size
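AlphaScreen: HP1-beta (50 nM) preformed 30 min with biotin-H3(1-18)K9me3 peptide (50 nM) in PBS pH 7.4, 0.01% Tween-20. Compound added for 30 min at RT, then streptavidin donor/nickel chelate acceptor beads (10 ug/mL) for 30 min.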
* hit, by the source's call; [ ] = remark or other dose. The call rests on the fitted dose curve; in most records, active means well fitted curve in the direction sought with a large enough effect; inconclusive means small, poorly fitted or top-dose-only effect, or another doubt; inactive means no such curve, though single readings can be large; an effect the other way counts as inactive or inconclusive. Potency means the concentration at half of the fitted maximal effect.

How did CCN(CC)CCN(C(=O)c1ccc2ccccc2c1)c1nc2ccc(OC)cc2s1 do in these assays?
VDR inhibitor: -22.5%; G9a block: 79.4µM*; JMJD2A Tudor: inconclusive; PLK1 PBD inh: -2.4%; BAZ2B inh: inconclusive; HP1b binding inh: -10.5%[57 µM]

Results for COc1ccc(C(=O)OCC(=O)c2c(N)n(C)c(=O)n(C)c2=O)c(OC)c1OC ?
VDR inhibitor: -4.5%; JMJD2A Tudor: -1.0%; PLK1 PBD inh: 3.5%; HP1b binding inh: 33.7%

What do the screens show for `CCOc1ncccc1C(=O)OCC(=O)NCc1ccccc1`?
VDR inhibitor: -4.0%; JMJD2A Tudor: -9.0%; PLK1 PBD inh: -4.1%; HP1b binding inh: -1.8%

How did COc1ccc(-c2cc3ncc(C(C)=O)c(C)n3n2)cc1 do in these assays?
VDR inhibitor: inconclusive; G9a block: -9.1%[12.7 µM]; JMJD2A Tudor: 2.7%; PLK1 PBD inh: -2.1%; BAZ2B inh: -3.6%; HP1b binding inh: 11.1%

What do the screens show for `O=c1c2ccccc2nc2n1CCC2`?
VDR inhibitor: -24.0%; G9a block: -21.6%[0.501 µM]; JMJD2A Tudor: 14.1µM*; PLK1 PBD inh: 0.1%; BAZ2B inh: 14.1µM*; HP1b binding inh: -57.4%

How did O=C(CCOc1ccccc1)N(Cc1cccnc1)c1nc2c(Cl)cccc2s1 do in these assays?
VDR inhibitor: 0.9%; G9a block: inconclusive; JMJD2A Tudor: -23.4%; BAZ2B inh: -8.7%; HP1b binding inh: 20.6%

Results for COc1cccc(NC(=O)c2oc3ccccc3c2NC(=O)C23CC4CC(CC(C4)C2)C3)c1 ?
VDR inhibitor: -9.2%; G9a block: -26.1%[59 µM]; JMJD2A Tudor: -20.2%; BAZ2B inh: inconclusive; HP1b binding inh: 17.7%

What do the screens show for `COc1ccc(O)c(-c2cc(-c3cccs3)[nH]n2)c1`?
VDR inhibitor: 8.8%; G9a block: 9.8%[59 µM]; JMJD2A Tudor: 15.8%[11.4 µM]; PLK1 PBD inh: inconclusive; BAZ2B inh: 70.8µM*; HP1b binding inh: -15.9%

How did Cc1ccc(C2=NN=C(NC(=O)CSc3nnc4c5ccccc5n(C)c4n3)SC2)cc1 do in these assays?
VDR inhibitor: inconclusive; G9a block: 44.7µM*; JMJD2A Tudor: inconclusive; PLK1 PBD inh: -25.5%; BAZ2B inh: -9.8%; HP1b binding inh: 15.0%

What do the screens show for `CCOc1ccccc1OCCCC(=O)Nc1nc2ccccc2[nH]1`?
VDR inhibitor: 15.2%; G9a block: 5.9%; JMJD2A Tudor: -15.7%; PLK1 PBD inh: -7.5%; BAZ2B inh: -1.2%; HP1b binding inh: 9.8%

How did CCOc1ccc(CCNC(=O)CCCc2nnc3n(CC(C)C)c(=O)c4sccc4n23)cc1 do in these assays?
VDR inhibitor: -4.1%; G9a block: 1.7%[59 µM]; JMJD2A Tudor: 2.9%; BAZ2B inh: -2.7%; HP1b binding inh: 33.9%

Results for COc1ccccc1CNC(=O)CCc1c(C)c2ccc(OC)c(C)c2oc1=O ?
VDR inhibitor: 13.6%; G9a block: inconclusive; JMJD2A Tudor: -12.8%; BAZ2B inh: -3.0%; HP1b binding inh: -2.9%

What do the screens show for `COCCCN1C(=O)C(CC(=O)NCCCN(C)C)CC(C(=O)N2CCOCC2)=C1C` (stereo not drawn)?
PLK1 PBD inh: -6.9%

How did Cc1ccccc1CC1SC(N)=NC1=O (stereo not drawn) do in these assays?
VDR inhibitor: -15.0%; G9a block: 31.6µM*; JMJD2A Tudor: -12.6%; PLK1 PBD inh: -18.5%; BAZ2B inh: -19.9%; HP1b binding inh: 21.0%

What do the screens show for `CCOc1ccc(/C=N/NC(=O)CN2CCCCCCC2)cc1`?
VDR inhibitor: 1.0%; G9a block: 7.94µM*; JMJD2A Tudor: 20µM*; PLK1 PBD inh: 4.2%; BAZ2B inh: 50.1µM*; HP1b binding inh: inconclusive

Results for O=C(Nc1cc(C(F)(F)F)ccc1F)C1Cc2c(-c3ccccc3Oc3ccccc3)ccnc2O1 (stereo not drawn) ?
PLK1 PBD inh: -2.7%

What do the screens show for `O=C(Nc1ccc2nc3n(c(=O)c2c1)CCCCC3)C(=O)N1CCN(c2ccccc2F)CC1`?
VDR inhibitor: inconclusive; G9a block: -1.8%; JMJD2A Tudor: 35.5µM*; PLK1 PBD inh: 29.9µM*; BAZ2B inh: 15.4%; HP1b binding inh: 3.2%

What do the screens show for `CCOc1ccc(S(=O)(=O)NNS(=O)(=O)c2ccc(C)cc2C)cc1`?
VDR inhibitor: -6.4%; G9a block: 3.55µM*; JMJD2A Tudor: -17.8%; PLK1 PBD inh: -15.0%; BAZ2B inh: -23.6%; HP1b binding inh: 43.1%

Results for C=CCNC(=O)c1cc2cc(Cl)ccc2nc1N ?
PLK1 PBD inh: -6.4%

How did COc1cccc(CNCc2ccccc2Br)c1OC do in these assays?
VDR inhibitor: -2.0%; G9a block: 16.1%[0.501 µM]; JMJD2A Tudor: 1.58µM*; PLK1 PBD inh: 0.0%; BAZ2B inh: inconclusive; HP1b binding inh: inconclusive

How did CCN(CC(=O)Nc1ccc(OC)cc1)CC(=O)Nc1sc2c(c1C(=O)OC)CCCC2 do in these assays?
VDR inhibitor: -11.6%; G9a block: 15.1%[2.33 µM]; JMJD2A Tudor: inconclusive; PLK1 PBD inh: -4.5%; BAZ2B inh: -28.1%; HP1b binding inh: 24.0%

How did Cc1ccc(C(=O)NC(=S)Nc2ccc(N3CCN(C(=O)c4ccco4)CC3)cc2)cc1 do in these assays?
VDR inhibitor: -11.1%; G9a block: inconclusive; JMJD2A Tudor: inconclusive; PLK1 PBD inh: -16.2%; BAZ2B inh: inconclusive; HP1b binding inh: inconclusive

What do the screens show for `CC(Oc1ccc(Cl)cc1Cl)C(=O)Nc1ccc(O)cc1` (stereo not drawn)?
VDR inhibitor: 3.3%; G9a block: 25.1µM*; JMJD2A Tudor: -4.5%[11.4 µM]; PLK1 PBD inh: -12.5%; BAZ2B inh: 50.1µM*; HP1b binding inh: 23.3%

What do the screens show for `CCc1oc2ccccc2c1C(=O)c1cc(I)c(O)c(I)c1`?
VDR inhibitor: 31.6µM*; G9a block: -39.6%[59 µM]

How did CC(=O)Nc1nc(C)c(Oc2ccc(C)cc2)c(=O)[nH]1 do in these assays?
VDR inhibitor: -1.7%; JMJD2A Tudor: -7.7%; PLK1 PBD inh: -9.3%; BAZ2B inh: -9.0%; HP1b binding inh: 30.3%

What do the screens show for `CC(C)[C@H](NS(=O)(=O)c1ccccc1)C(=O)Nc1ccccc1N1CCOCC1`?
VDR inhibitor: -9.1%; JMJD2A Tudor: -3.8%; PLK1 PBD inh: 1.9%; HP1b binding inh: 33.6%

Results for CC1(C)Cc2c(C#N)c(N3CCCC3)nc(-c3ccco3)c2CO1 ?
G9a block: 35.5µM*; BAZ2B inh: 26.4%
